Among the test systems are SR leukemia; RPMI-8226 leukemia; OVCAR-8 ovarian; OVCAR-5 ovarian; OVCAR-4 ovarian; SK-OV-3 ovarian; IGROV1 ovarian; OVCAR-3 ovarian; HS 578T breast; NCI/ADR-RES ovarian.
Assay in all cases: NCI-60 one-dose screen, 48 h (100 = growth as untreated, 0 = no growth, -100 = all killed)
What all share (settings): 10 µM unless noted

Each structure is given as a SMILES string. The panel holds about 83,000 compounds, 20% with a hit somewhere; the sample as a whole holds those more often.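 Assay: single dose, 48 h. Readout: percent growth (0 = no net growth; negative = cell death). Active: <10.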 Values without a mark were called inactive. Activity calls are given as the source filed them.

`O=C(Nc1nc2ccccc2s1)c1ccc(F)cc1`: the growth is 98.4% in the assay on SR leukemia; 88.5% in the assay on RPMI-8226 leukemia; 109% in the assay on OVCAR-8 ovarian; 101% in the assay with OVCAR-5 ovarian; 85.4% in the assay on OVCAR-4 ovarian; 108% in the assay on SK-OV-3 ovarian. The growth in the assay with IGROV1 ovarian is 88.9%; in the assay on OVCAR-3 ovarian, 104%; with HS 578T breast it was 140%; with NCI/ADR-RES ovarian, 95.7%.

Regarding `Cc1ccc(-c2nc([P+](c3ccccc3)(c3ccccc3)c3ccccc3)c(S(=O)(=O)c3ccc(C)cc3)o2)cc1`, the growth is -10.9% (active) with SR leukemia; -28.2% (active) in the assay with RPMI-8226 leukemia; 8.26% (active) with OVCAR-8 ovarian; 25.1% with OVCAR-5 ovarian; 14.2% in the assay on OVCAR-4 ovarian; 64.8% in the assay on SK-OV-3 ovarian. In addition, the growth in the assay with IGROV1 ovarian was 26.4%; with OVCAR-3 ovarian, 0.238% (active); with HS 578T breast, -9.93% (active); in the assay on NCI/ADR-RES ovarian, 59.5%.

For `N#Cc1nc(-c2ccc(Cl)cc2)oc1S(=O)(=O)N1CCN(c2ccc(F)cc2)CC1`, the growth was 23.9% in the assay with SR leukemia; 88.4% in the assay on RPMI-8226 leukemia; 82.3% with OVCAR-8 ovarian; 108% in the assay on OVCAR-5 ovarian; 106% in the assay on OVCAR-4 ovarian; 98.3% with SK-OV-3 ovarian. Further, the growth with IGROV1 ovarian was 78.8%; in the assay on OVCAR-3 ovarian, 108%; in the assay on HS 578T breast it was 103%; with NCI/ADR-RES ovarian it was 101%.

With `CS(=O)(=O)Nc1cncc(-c2ccc3ncnc(Nc4cncc(Cl)c4)c3c2)c1`, the growth in the assay with SR leukemia was 87.9%; with RPMI-8226 leukemia, 102%; in the assay on OVCAR-8 ovarian, 87.1%; in the assay with OVCAR-5 ovarian, 74.3%; in the assay on OVCAR-4 ovarian, 108%; in the assay on SK-OV-3 ovarian it was 81.8%. In addition, the growth in the assay on IGROV1 ovarian is 69.8%; in the assay on OVCAR-3 ovarian, 52.9%; in the assay on HS 578T breast, 56.6%; in the assay on NCI/ADR-RES ovarian, 95.7%.

For `Fc1cnccc1C1CC(c2ccc(N3CCNCC3)cc2)=NN1` (stereo not given), the growth in the assay on SR leukemia is 90.4%; with RPMI-8226 leukemia it was 92.5%; in the assay on OVCAR-8 ovarian, 95.1%; in the assay on OVCAR-5 ovarian, 111%; in the assay on OVCAR-4 ovarian, 108%; with SK-OV-3 ovarian, 85%. Moreover, the growth in the assay on IGROV1 ovarian is 68%; with OVCAR-3 ovarian, 98.8%; in the assay on HS 578T breast, 89.2%; with NCI/ADR-RES ovarian it was 106%.

Take `C#CCOc1cccc(Nc2ncnc3cc(NC(=O)C=C)ccc23)c1`: the growth in the assay with SR leukemia is 13%; in the assay on RPMI-8226 leukemia, 13.3%; in the assay on OVCAR-8 ovarian, 4.37% (active); in the assay on OVCAR-5 ovarian, 54.3%; in the assay on OVCAR-4 ovarian, 45.5%; in the assay on SK-OV-3 ovarian, 29.6%. The growth in the assay with IGROV1 ovarian was 6.96% (active); with OVCAR-3 ovarian, 6.09% (active); with HS 578T breast, 18.2%; in the assay on NCI/ADR-RES ovarian, 14.9%.

For the molecule `Cc1cn(-c2cc(NC(=O)c3cccc(C#Cc4cccc5[nH]nc(N)c45)c3)cc(C(F)(F)F)c2)cn1`, the growth is 28.3% in the assay with SR leukemia; 13.8% in the assay with RPMI-8226 leukemia; 28.5% with OVCAR-8 ovarian; 28.8% in the assay on OVCAR-5 ovarian; 45.6% in the assay with OVCAR-4 ovarian; 99.4% in the assay with SK-OV-3 ovarian. The growth is 15.4% in the assay with IGROV1 ovarian, 75.3% in the assay on OVCAR-3 ovarian, 31.4% with HS 578T breast and 67.1% with NCI/ADR-RES ovarian.

As for `COC(=O)Nc1nc2ccc(S(=O)c3ccccc3)cc2[nH]1` (stereo not given), the growth with SR leukemia was 23.4%; in the assay on RPMI-8226 leukemia, 75.6%; in the assay with OVCAR-8 ovarian, 80.3%; in the assay with OVCAR-5 ovarian it was 92.8%; in the assay with OVCAR-4 ovarian, 84.4%; in the assay with SK-OV-3 ovarian, 81.1%. Moreover, the growth in the assay on IGROV1 ovarian is 67.8%; in the assay on OVCAR-3 ovarian it was 57.9%; in the assay with HS 578T breast, 62%; in the assay with NCI/ADR-RES ovarian, 53.3%.

On to `COc1ccc(/C=N/NC(=O)c2ccc(-n3cc(-c4ccccc4)nn3)cc2)cc1OC`, for which the growth was 111% with SR leukemia; 61.8% in the assay on RPMI-8226 leukemia; 99% in the assay with OVCAR-8 ovarian; 97.9% in the assay with OVCAR-5 ovarian; 106% with OVCAR-4 ovarian; 99.3% in the assay with SK-OV-3 ovarian. Further, the growth with IGROV1 ovarian is 95.6%; in the assay with OVCAR-3 ovarian, 129%; in the assay on HS 578T breast, 103%; with NCI/ADR-RES ovarian it was 101%.

Regarding `C#CCOc1cccc(Nc2ncnc3ccc(NC(=O)C=C)cc23)c1`, the growth was 21.1% in the assay on SR leukemia; 35.7% with RPMI-8226 leukemia; 32.4% with OVCAR-8 ovarian; 52.6% with OVCAR-5 ovarian; 59.3% with OVCAR-4 ovarian; -3.78% (active) with SK-OV-3 ovarian. Besides, the growth is -6.06% (active) in the assay with IGROV1 ovarian, 19.2% in the assay on OVCAR-3 ovarian, 42.4% with HS 578T breast and 36.1% with NCI/ADR-RES ovarian.

With `CCOC(=O)c1cc(C(=O)c2cc(OC)c(OC)c(OC)c2)n2ncccc12`, the growth in the assay with SR leukemia was 18.3%; in the assay on RPMI-8226 leukemia it was 19.3%; in the assay with OVCAR-8 ovarian, 30.4%; in the assay with OVCAR-5 ovarian, 63.1%; in the assay with OVCAR-4 ovarian, 62.4%; in the assay with SK-OV-3 ovarian, 26.4%. In addition, the growth was 47.2% with IGROV1 ovarian, -15.2% (active) with OVCAR-3 ovarian, 31.1% with HS 578T breast and 3.34% (active) in the assay with NCI/ADR-RES ovarian.

Regarding `O=C(N/N=C/c1ccc(Cl)cc1)c1[nH]c2ccc(Cl)cc2c1-c1ccccc1`, the growth is 52.2% with SR leukemia; -3.56% (active) in the assay with RPMI-8226 leukemia; 28.8% in the assay on OVCAR-8 ovarian; 51.5% in the assay with OVCAR-5 ovarian; 41.4% in the assay with OVCAR-4 ovarian; -1.75% (active) with SK-OV-3 ovarian. Besides, the growth was 17.3% in the assay with IGROV1 ovarian, -13.4% (active) in the assay with OVCAR-3 ovarian, 82% with HS 578T breast and 1.79% (active) in the assay with NCI/ADR-RES ovarian.

In the case of `Nc1cnc(C(=O)NNc2nc3cc(F)ccc3n3cccc23)cn1`, the growth is 25.5% in the assay on SR leukemia; 52.6% with RPMI-8226 leukemia; 27.6% in the assay with OVCAR-8 ovarian; 56.6% in the assay on OVCAR-5 ovarian; 31.3% in the assay on OVCAR-4 ovarian; 37.9% with SK-OV-3 ovarian. Besides, the growth with IGROV1 ovarian was 26%; with OVCAR-3 ovarian, 20.9%; with HS 578T breast, 80.4%; in the assay with NCI/ADR-RES ovarian it was 16.2%.

These data come from PubChem BioAssay (NCI).
